# Bioassay records deposited in PubChem by National Center for Advancing Translational Sciences (NCATS).
# This is a sample that favours compounds with a hit; in the whole collection about 1.1% have one here.
# Pin1 inhibitor = blocks the human prolyl isomerase Pin1; Potency, µM (series often up to 115 µM), for the others: at the highest dose activity, negative = inhibition, hits mostly inhibitors; actives 0.009% (n = 390,000); Pin1 FP peptide displacement, HiFluor488, 10 min; Q13526; active = well fitted inhibition curve with a large enough effect in the polarisation, with a control signal flat, not every such curve was filed as active; inconclusive = small, poorly fitted or top-dose-only effect, or effect the other way, or a change in a side signal; inactive = no such curve, though single readings can be large or run the other way; the % refers to the polarisation
# Target sequence (Q13526 whole entry, looked up): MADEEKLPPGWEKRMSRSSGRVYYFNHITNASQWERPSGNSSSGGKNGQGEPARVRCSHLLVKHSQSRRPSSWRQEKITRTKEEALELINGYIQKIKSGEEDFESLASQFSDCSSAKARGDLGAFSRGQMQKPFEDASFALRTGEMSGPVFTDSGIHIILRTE
# Tb PGK inh = inhibitors of T. brucei phosphoglycerate kinase; Potency, µM (titrated, usually from 57.5 µM), for the others: top-dose activity change, negative = inhibition, most hits filed as inhibitors; P07378; PGK/GAPDH coupled, Kinase-Glo luminescence, 60 min; actives 0.043% (n = 380,000); also: nearly all actives have a fitted effect of over 60% in size
#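 Recombinant glycosomal PGK reaction used 1,3-bisphosphoglycerate generated in-well by GAPDH (100nM final) in 100mM TEA pH 7.6, 5mM MgCl2, 0.01% Tween-20. After 60 minutes at room temperature, ATP was read by Kinase-Glo Plus luminescence end-point.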
# GLS inhibitor = blocks human kidney-isoform glutaminase activity. GLS enzymatic activity, qHTS titration. actives 0.21% (n = 410,000). Potency, µM (doses to about 45.5 µM), for the others: at the highest dose activity change, negative = inhibition, most hits filed as inhibitors. AID 624170
#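 Two-point fluorescence kinetic (t0, 30 min RT) for hKGA; glutamate detected via glutamate oxidase–HRP–Amplex Red. Substrate: 1 mM L-glutamine solution; buffer 45 mM KH2PO4, pH 8.2.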
# VDR inh = inhibitors of human vitamin D receptor | VDR-SRC2-3 peptide fluorescence polarization, 2 h | P11473 | AID 504847 | Potency, µM, for inactives: max response, negative = inhibition, usual class: inhibitors | actives 0.93% (n = 400,000)
#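 VDR–SRC2-3 interaction, FP format. Cmpds 23 nl via pintool, brief spin, 2 h ambient incubation.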
# Tb PFK block = blocks T. brucei phosphofructokinase; O15648; T. brucei PFK, ADP-Glo luminescence; Potency, µM (doses to about 57.5 µM), without a hit: at the highest dose activity, negative = inhibition, actives largely listed as inhibitors; actives 0.17% (n = 330,000);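 also: 0% = uninhibited 1x PFK enzyme wells and -100% = no-enzyme wells; nearly all actives have a fitted effect of over 60% in size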
#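 Compounds were pin-transferred as a titration series up to 57 uM into substrate buffer (0.5 mM F6P, 0.1 mM ATP, pH 8.0), then 1.25 nM PFK was added and reactions ran 45 min before ADP-Glo detection.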
# An asterisk follows results filed as active; i = inactive; ? = inconclusive; . = no result given; ! = not confirmed by another sample. Unless noted, calls follow the shape of the dose curve; as a rule, active = well fitted curve in the direction sought with a large enough effect; inconclusive = small, poorly fitted or top-dose-only effect, or another doubt; inactive = no such curve, though single readings can be large; an effect the other way counts as inactive or inconclusive. Unless noted, % is scaled to controls: 0 for no effect and ±100 for the full control effect; potency is read from the fitted curve at half-maximal effect.
SMILES,Pin1 inhibitor,Tb PGK inh,GLS inhibitor,VDR inh,Tb PFK block
O=C1C=CC(=O)N1CCCCCCCCCCN1C(=O)C=CC1=O,5%,2%,-23%,16µM*,.
Cc1cccn2c(=O)c(/C=C(\C#N)c3nc4ccccc4s3)c(Oc3ccc(Br)cc3)nc12,?,8%,-1%,79µM*,.
COc1ccc2c(Cl)c(C(=O)N/N=C/c3cccnc3)sc2c1,76%,i,9%,-11%,4%
O=C1C(Cl)=C(N2CCCCCC2)C(=O)N1c1ccccc1Cl,-3%,i,1%,-7%,-3%
C/C(=C(/CCO)SSCC1CCCO1)N(C=O)Cc1cnc(C)nc1N (stereo unspecified),2%,0%,1%,56µM*,1%
Cc1ccc2cc(C3CC(c4ccco4)=NN3C(=O)CCC(=O)O)c(Cl)nc2c1 (stereo unspecified),-1%,i,-14%,32µM*,-6%
C=CCOc1ccc(C(c2c(O)nc(SC)[nH]c2=O)c2c(O)nc(SC)[nH]c2=O)cc1,-6%,-5%,25%,22µM*,.
O=C(N/N=C/c1cn(Cc2cccc(F)c2)c2ccccc12)c1cc(O)cc(O)c1,.,4.5µM*,2.5µM*,34%,?
COCCN1C(=O)CC(NNC(=O)c2ccc(S(=O)(=O)N3CCCC3)cc2)C1=O (stereo unspecified),-6%,-7%,10µM*,-9%,8%
COc1cccc(NC(=O)CSc2nnc(-c3ccco3)c(-c3ccco3)n2)c1,.,-17%,38%,89µM*,?
CCCN1C(=O)S/C(=C\c2ccc(N3CCOCC3)o2)C1=O,?,-3%,-21%,32µM*,?
O=C1CN(C(=S)NC(=O)c2ccccc2[N+](=O)[O-])CCN1,-3%,1%,0%,17%,-3%
CCCS(=O)(=O)N1CC(=O)N(c2ccccc2F)C(C)(C(=O)NC2CCCCCC2)C1 (stereo unspecified),-4%,-9%,2%,8%,.
CCOc1cc(N2CCOCC2)c(OCC)cc1NC(=O)c1ccccc1N1CCCC1=O,.,7%,10%,.,.
CC(=O)C1=C(C)NC(SCC(N)=O)=C(C#N)C1CC(C)C (stereo unspecified),0%,-8%,0%,79µM*,5%
c1ccc(-c2cccc(N3CCCC4(CCNCC4)C3)c2)cc1,.,.,.,50µM*,.
Cc1ccc(NC2=CC(=O)C(=O)c3ccccc32)cc1,-13%,0%,10%,-14%,-3%
Cc1ccc(S(=O)(=O)CC(=O)Nc2nc3c(C)cc(C)cc3s2)cc1,18%,-8%,-3%,15%,.
COC(=O)c1ccc(-n2c(C)cc(C(=O)CCl)c2C)cc1,7%,-4%,-1%,79µM*,8%
CSc1ncc(C(=O)Nc2cc(C)ccc2C)c(C)n1,0%,-2%,?,8%,-2%
CCOC(=O)CC(NC(=O)CCc1c(C)nc2c(c1C)c(=O)n(C)c(=O)n2C)c1ccc(OCC)c(OC)c1 (stereo unspecified),-4%,-6%,-8%,-10%,.
CCCCOc1ccc(C2(C)NC(=O)NC2=O)cc1 (stereo unspecified),3%,1%,?,25µM*,-1%
CC1=CC(=O)C2C(C)(C)CCC[C@@]2(C)[C@@]1(O)CCc1ccoc1 (stereo partly specified),.,.,.,50µM*,.
Cc1c(C)n(Cc2ccccc2)c2ncnc(Cl)c12,3%,i,0%,10%,4%
CC/C=C\C/C=C\C/C=C\CCCCCCCCCCCC(=O)O,.,.,.,50µM*,.
CCOC(=O)c1c(/N=C/c2cccc(C)c2O)sc2c1CCN(C)C2,?,i,-1%,-6%,7%
O=C(Cc1ccc(Cl)cc1)NN1C(=O)c2ccccc2C1=O,0%,-2%,74%,-17%,-9%
CCC(NC(=O)CCc1ccccc1)c1ccccc1 (stereo unspecified),-9%,i,2%,89µM*,2%
